# Measurements taken from PubChem BioAssay (NCATS).
# Inconclusive results are not listed. Entries that show only a call come without a potency. Calls of active or inactive are those of the source. The call rests on the fitted dose curve; in most records, active means well fitted curve in the direction sought with a large enough effect; inconclusive means small, poorly fitted or top-dose-only effect, or another doubt; inactive means no such curve, though single readings can be large; an effect the other way counts as inactive or inconclusive.
# Assays:
# [1] = tested on: Zika virus NS2B-NS3 protease (unlinked); assay: Optimization of GU AMC qHTS for Zika virus inhibitors: Unlinked NS2B-NS3 protease assay (AID 1347151); further: nearly all actives have a fitted effect of over 80% in size; further: potency means the concentration at half of the fitted maximal effect
# How it was run: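 Fluorescence gain (340/450 nm) over 15 min at room temperature, ~20% conversion, gave percent inhibition fitted to a 4-parameter Hill equation; enzyme was unlinked NS2B-NS3 (25 nM final), pH 8.0 Tris buffer.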
# Furin (Homo sapiens) = Furin (Homo sapiens) (UniProt P09958); assay: Furin counterscreen qHTS for Zika virus inhibitors (AID 1347149); further: nearly all actives have a fitted effect of over 70% in size; further: potency means the concentration at half of the fitted maximal effect
# Chain of Furin (Homo sapiens) (P09958 whole entry, looked up): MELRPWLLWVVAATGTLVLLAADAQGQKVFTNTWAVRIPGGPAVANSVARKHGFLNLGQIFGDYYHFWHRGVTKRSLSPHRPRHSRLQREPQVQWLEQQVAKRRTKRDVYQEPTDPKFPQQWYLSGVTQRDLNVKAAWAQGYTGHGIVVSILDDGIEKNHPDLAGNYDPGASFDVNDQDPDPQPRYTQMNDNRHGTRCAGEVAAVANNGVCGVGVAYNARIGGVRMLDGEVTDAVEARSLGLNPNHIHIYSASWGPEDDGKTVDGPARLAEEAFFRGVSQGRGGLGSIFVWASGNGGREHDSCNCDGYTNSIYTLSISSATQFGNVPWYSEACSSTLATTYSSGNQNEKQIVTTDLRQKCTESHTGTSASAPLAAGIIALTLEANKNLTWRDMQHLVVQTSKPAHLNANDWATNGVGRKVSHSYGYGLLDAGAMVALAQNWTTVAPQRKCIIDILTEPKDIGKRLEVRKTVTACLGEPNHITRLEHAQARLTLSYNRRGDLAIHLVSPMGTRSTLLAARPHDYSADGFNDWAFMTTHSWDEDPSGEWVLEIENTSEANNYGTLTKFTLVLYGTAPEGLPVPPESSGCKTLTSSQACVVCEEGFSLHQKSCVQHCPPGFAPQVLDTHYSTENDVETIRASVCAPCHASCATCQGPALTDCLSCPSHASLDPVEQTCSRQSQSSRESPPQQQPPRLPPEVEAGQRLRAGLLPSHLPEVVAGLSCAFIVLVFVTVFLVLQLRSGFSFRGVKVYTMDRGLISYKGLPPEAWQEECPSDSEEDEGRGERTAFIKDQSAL
# How it was run: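 Fluorogenic cleavage of BOC-RVRR-AMC (2 microM final, Km ~15 µM) was monitored (ex 340, em 450 nm) at 37C after 15 min RT preincubation of 5 nM furin with compounds in HEPES pH 7.0 buffer with CaCl2 and Triton X-100. Percent inhibition was fitted to a 4-parameter Hill curve.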
# [2] = tested on: Zika virus NS2B-NS3 protease (unlinked complex); assay: Confirmatory screen GU AMC qHTS for Zika virus inhibitors (AID 1347153); further: nearly all actives have a fitted effect of over 70% in size
# How it was run: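 Compounds were preincubated 15 min at room temperature with 25 nM noncovalent NS2B-NS3 protease at pH 8.0; AMC substrate added at 10 microM and 15-min fluorescence gain (340/450 nm) converted to percent inhibition, fitted 4-parameter.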
# [3] = tested on: Zika virus NS2B-NS3 protease (linked construct); assay: Confirmatory screen NINDS AMC qHTS for Zika virus inhibitors (AID 1347152); further: nearly all actives have a fitted effect of over 70% in size; further: potency means the concentration at half of the fitted maximal effect
# How it was run: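 IC50s from 4-parameter Hill fits of percent inhibition, based on AMC fluorescence gain (340/450 nm) over 15 min with 10 microM Bz-Nle-KRR-AMC. Enzyme: 1 nM linked NS2B-NS3 in Tris-HCl pH 8.0; 15-min compound preincubation.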
# [4] = target: N-terminal Xaa-Pro-Lys N-methyltransferase 1 (Homo sapiens) (UniProt Q9BV86); assay: qHTS Assay for Inhibitors of N-terminal methyltransferase 1 (NTMT1): LOPAC validation of the NTMT1 SAHH-coupled ThioGlo3 Assay (AID 1347143);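 further: SAH from peptide methylation measured as thiol fluorescence via SAHH coupling and ThioGlo3; nearly all actives have a fitted effect of over 70% in size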
# Chain of N-terminal Xaa-Pro-Lys N-methyltransferase 1 (Homo sapiens) (Q9BV86 whole entry, looked up): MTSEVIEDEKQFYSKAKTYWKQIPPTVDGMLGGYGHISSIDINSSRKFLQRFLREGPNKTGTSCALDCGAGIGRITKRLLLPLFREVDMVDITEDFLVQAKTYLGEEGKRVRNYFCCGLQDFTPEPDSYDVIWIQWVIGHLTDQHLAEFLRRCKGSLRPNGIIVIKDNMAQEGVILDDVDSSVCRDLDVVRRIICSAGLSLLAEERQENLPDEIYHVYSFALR
# How it was run: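 Inhibition of NTMT1 methylation of peptide SPKRIA is followed by converting SAH with SAHH and labelling the released thiol with ThioGlo3. Plates are read at 340/450nm before and 30 min after reagent addition, both at room temperature.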
# [5] = tested on: Zika virus NS2B-NS3 protease; assay: Primary screen GU AMC qHTS for Zika virus inhibitors (AID 1347154); further: nearly all actives have a fitted effect of over 70% in size; further: potency means the concentration at half of the fitted maximal effect
# How it was run: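 Fluorogenic AMC-substrate cleavage by noncovalent NS2B-NS3 protease complex (25 nM, pH 8.0 Tris buffer with Tween 20) followed for 15 minutes at room temperature (~20% conversion). Percent inhibition from ex340/em450 signal change, fitted by 4-parameter Hill equation.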
smiles,measurement,setting,value
O=C(CCc1ccncc1)NNC(=O)N1Cc2ccccc2Oc2ccc(Cl)cc21,Potency,[1],inactive
CCCCCCCCCCCCCCCCCC(=O)OC(CC(=O)O)C[N+](C)(C)C (stereo unspecified),Potency,[1],inactive
C=C[C@@H]1CN2CC[C@@H]1C[C@H]2[C@H](O)c1ccnc2ccc(OC)cc12,Potency,Furin (Homo sapiens),24.1 µM (active)
same,outcome,[2],inactive
CC[C@@H](C)[C@H]1O[C@]2(CC[C@H]1C)C[C@@H]1C[C@@H](CC=C(C)[C@@H](O[C@H]3C[C@H](OC)[C@@H](O[C@H]4C[C@H](OC)[C@@H](O)[C@H](C)O4)[C@H](C)O3)[C@@H](C)C=CC=C3CO[C@@H]4[C@H](O)C(C)=C[C@@H](C(=O)O1)[C@]34O)O2,Potency,Furin (Homo sapiens),inactive
CCN(CC)c1ncnc2c1ncn2[C@@H]1O[C@H](COP(=O)(O)OP(=O)(O)C(Br)(Br)P(=O)(O)O)[C@@H](O)[C@H]1O,Potency,[1],inactive
COC(=O)C1=C(C)NC(C)=C(C(=O)OC)C1c1cccc(NC(=O)NCCCN2CCC(c3cccc(OC)c3)CC2)c1,Potency,Furin (Homo sapiens),30.3 µM (active)
same,Potency,[3],inactive
same,outcome,[2],inactive
Cc1ccccc1CNc1ncnc2c1ncn2C1OC(CO)C(O)C1O (stereo unspecified),Potency,Furin (Homo sapiens),inactive
same,Potency,[1],inactive
Nc1ccn([C@@H]2O[C@H](CO)[C@@H](O)[C@@H]2O)c(=O)n1,Potency,[1],inactive
O=C(Nc1cccc(C(=O)Nc2ccc(S(=O)(=O)O)c3cc(S(=O)(=O)O)cc(S(=O)(=O)O)c23)c1)Nc1cccc(C(=O)Nc2ccc(S(=O)(=O)O)c3cc(S(=O)(=O)O)cc(S(=O)(=O)O)c23)c1,Potency,[4],inactive
same,Potency,[5],inactive
O=P(O)(O)C(Cl)(Cl)P(=O)(O)O,Potency,[1],inactive
CCNC(=O)[C@H]1O[C@@H](n2cnc3c(N)nc(NCCc4ccc(CCC(=O)O)cc4)nc32)[C@H](O)C1O (stereo partly specified),Potency,[1],inactive
COc1ccccc1CN[C@@H]1CCCN[C@@H]1c1ccccc1,Potency,[1],inactive
CO/N=C(\C(=O)N[C@@H]1C(=O)N2C(C(=O)O)=C(COC(C)=O)CS[C@H]12)c1csc(N)n1,Potency,[1],inactive
O=C(Nc1ccccc1)c1cc([N+](=O)[O-])ccc1Cl,Potency,[4],inactive
same,Potency,[1],inactive
same,Potency,[5],inactive
C=CCc1cccc(/C=N/NC(=O)CN2CCN(Cc3ccccc3)CC2)c1O,Potency,[4],inactive
same,Potency,[5],inactive
CC(C)CC(NP(=O)(O)O[C@@H]1O[C@@H](C)[C@H](O)[C@@H](O)[C@H]1O)C(=O)NC(Cc1c[nH]c2ccccc12)C(=O)O (stereo partly specified),Potency,[1],inactive
CC1OC1P(=O)(O)O (stereo unspecified),Potency,[1],inactive
CN(C)c1nc(N)c(C(=O)N=C(N)N)nc1Cl,Potency,[1],inactive
O=C(NOCC1CC1)c1cc(Br)c(F)c(F)c1Nc1ccc(I)cc1Cl,Potency,Furin (Homo sapiens),inactive
same,Potency,[3],inactive
same,outcome,[2],inactive
CN1CCN(c2cc3c(nn2)Oc2ccccc2N3C)CC1,Potency,Furin (Homo sapiens),11.8 µM (active)
same,Potency,[3],10.5 µM (active)
same,Potency,[5],9.89 µM (active)
CC(C)(NS(=O)(=O)c1ccc(Oc2ccc(F)cc2)cc1)C(=O)NO,Potency,[1],inactive
NC(=S)c1ccc[n+]([C@@H]2O[C@@H](COP(=O)([O-])OP(=O)(O)OC[C@H]3O[C@@H](n4cnc5c(N)ncnc54)[C@H](OP(=O)(O)O)[C@@H]3O)C(O)C2O)c1 (stereo partly specified),Potency,[1],inactive
Fc1ccc(C(OCCCc2cnc[nH]2)c2ccc(F)cc2)cc1,Potency,[1],inactive
COc1cc2c(CCNC(C)=O)c[nH]c2cc1Cl,Potency,[4],inactive
same,Potency,[1],inactive
same,Potency,[5],inactive
Nc1nc(SCc2ccc([N+](=O)[O-])cc2)c2ncn([C@@H]3O[C@H](CO)[C@@H](O)[C@H]3O)c2n1,Potency,[1],inactive
same,Potency,[5],inactive
CNC(=O)[C@H]1O[C@@H](n2cnc3c(NCc4ccc(N)cc4)ncnc32)[C@H](O)[C@@H]1O,Potency,[1],inactive
same,Potency,[5],inactive
O=C1NC(=O)c2c1c(-c1ccccc1)cc1[nH]c3ccc(O)cc3c21,Potency,[1],inactive
same,Potency,[5],inactive
CCCCCCCCc1ccc(-c2ccc(C(=O)O)cc2)cc1,Potency,[1],11.9 µM (active)
same,Potency,[5],inactive
CNCC[C@H](Oc1ccc(C(F)(F)F)cc1)c1ccccc1,Potency,[1],inactive
same,Potency,[5],inactive
Nc1ncnc2c1ncn2[C@@H]1O[C@H](COP(=O)(O)CP(=O)(O)OP(=O)(O)O)[C@@H](O)[C@H]1O,Potency,[1],inactive
same,Potency,[5],inactive
O=C(O)CNC(=O)C(CS)Cc1ccccc1 (stereo unspecified),Potency,[1],inactive
same,Potency,[5],inactive
Nc1ncnc2c1ncn2[C@@H]1O[C@H](COP(=O)(O)OP(=O)(O)OP(=O)(O)OP(=O)(O)OC[C@@H]2O[C@H](n3cnc4c(N)ncnc43)[C@@H](O)[C@H]2O)[C@@H](O)[C@H]1O,Potency,[1],inactive
same,Potency,[5],inactive
CNC(=O)[C@H]1O[C@@H](n2cnc3c(NCc4cccc(I)c4)ncnc32)[C@H](O)[C@@H]1O,Potency,[1],inactive
same,Potency,[5],inactive
